Measured values from PubChem BioAssay (NCI).
Compounds without any hit were thinned out: in the full panel of roughly 79,000, 15% have a hit. Active and inactive are the calls of the source. Cut-off read from the data, not from the text of the source: active = growth inhibition above about 70%; inactive = the rest.

Columns and labels:
[1] = NCI Yeast Anticancer Drug Screen. Data for the rad52 strain (AID 147);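 note: 0% = growth of vehicle-treated control cultures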; conditions: S. cerevisiae rad52 mutant growth inhibition, active compounds read high
In short: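 Genetically altered yeast (DNA damage repair defect) treated with compound; inhibition calculated relative to vehicle.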

[2] = NCI Yeast Anticancer Drug Screen. Data for the wt1 strain (AID 149);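 note: 0% = growth of vehicle-treated wt1 cultures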; conditions: S. cerevisiae wt1 strain (SPY 50644) growth inhibition, active compounds read high
In short: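 Measured: growth of wt1 yeast under compound versus vehicle treatment, reported as inhibition.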

[3] = NCI Yeast Anticancer Drug Screen. Data for the rad50EPP+ strain (AID 151);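 note: 0% = growth of vehicle-treated control cultures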; conditions: S. cerevisiae rad50 mutant strain, active compounds read high
In short: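 Strain rad50EPP+; compound exposure; % growth inhibition vs vehicle.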

[4] = NCI Yeast Anticancer Drug Screen. Data for the mgt1 strain (AID 153); conditions: S. cerevisiae mgt1 mutant growth inhibition, active compounds read high
In short: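 Read-out: yeast growth inhibition vs vehicle control. Strain mgt1, drawn from a panel altered in DNA damage repair or cell cycle control.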

[5] = NCI Yeast Anticancer Drug Screen. Data for the rad50 strain (AID 155);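 note: 0% = growth of vehicle-only cultures of the same strain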; conditions: S. cerevisiae rad50 strain growth inhibition, active compounds read high
In short: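 Growth of the mutant yeast was measured after compound exposure and referenced to vehicle-treated cultures.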

[6] = NCI Yeast Anticancer Drug Screen. Data for the mec2-1 strain (AID 157); conditions: S. cerevisiae mec2-1 strain, active compounds read high
In short: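 Cells of the genetically defined mec2-1 yeast strain are incubated with test compound. Inhibition of growth is calculated against vehicle-treated controls.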

[7] = NCI Yeast Anticancer Drug Screen. Data for the rad14 strain (AID 159);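 note: 0% = growth of vehicle-treated control cultures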; conditions: S. cerevisiae rad14 strain growth inhibition, active compounds read high
In short: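 Here, inhibition of yeast growth was measured after compound exposure, using a strain with a genetic defect in DNA damage repair and vehicle-treated cultures as the reference.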

[8] = NCI Yeast Anticancer Drug Screen. Data for the sgs1 mgt1 strain (AID 161);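 note: 0% = growth of cultures given vehicle only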; conditions: S. cerevisiae sgs1 mgt1 strain, active compounds read high
In short: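 Read-out: growth inhibition vs vehicle controls. Cells: mutant yeast strain deficient in DNA damage repair.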

[9] = NCI Yeast Anticancer Drug Screen. Data for the CLN2oe strain (AID 163);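 note: 0% = growth of vehicle-only control cultures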; conditions: S. cerevisiae CLN2oe strain, active compounds read high
In short: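 Strain altered in cell-cycle control, incubated with compound; growth compared to solvent-treated controls.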

[10] = NCI Yeast Anticancer Drug Screen. Data for the cln2 rad14 strain (AID 165);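 note: 0% = growth equal to vehicle treated cultures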; conditions: S. cerevisiae cln2 rad14 strain, active compounds read high
In short: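 The screen exposed genetically defined yeast (cln2 rad14) to test compounds and scored growth inhibition relative to vehicle-treated controls.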

[11] = NCI Yeast Anticancer Drug Screen. Data for the bub3 strain (AID 167); conditions: S. cerevisiae bub3 mutant strain, active compounds read high
In short: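 Whole-cell yeast assay. The mutant strain was incubated with compounds, and growth inhibition was determined by comparison with vehicle-treated cells.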

[12] = NCI Yeast Anticancer Drug Screen. Data for the wt2 strain (AID 169);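 note: 0% = growth of vehicle-treated yeast cultures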; conditions: S. cerevisiae wt2 strain growth inhibition, active compounds read high
In short: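 Steps: yeast strain treated with compound; growth recorded; inhibition calculated relative to cultures given vehicle alone.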

[13] = NCI Yeast Anticancer Drug Screen. Data for the mlh1 strain (AID 171);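 note: 0% = growth of vehicle-treated control cultures of the same strain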; conditions: S. cerevisiae mlh1 strain growth inhibition, active compounds read high
In short: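 Yeast screen: mutant strain plus compound, growth scored against vehicle control wells.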

[14] = NCI Yeast Anticancer Drug Screen. Data for the sgs1 strain (AID 173);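 note: 0% = growth of vehicle-only control cultures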; conditions: S. cerevisiae sgs1 mutant, active compounds read high
In short: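 Inhibition of yeast growth served as the measure. The mutant strain was treated with each compound, and growth was normalised to cultures receiving vehicle alone.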

[15] = NCI Yeast Anticancer Drug Screen. Data for the mlh1 rad18 strain (AID 175); conditions: S. cerevisiae mlh1 rad18 strain growth inhibition, active compounds read high
In short: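 Compound-treated yeast growth, normalised to vehicle controls. Strain bears defined DNA repair mutations.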

[16] = NCI Yeast Anticancer Drug Screen. Data for the rad18 strain (AID 177); conditions: S. cerevisiae rad18 mutant growth inhibition, active compounds read high
In short: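 Inhibition values reflect reduced yeast growth compared with vehicle-treated controls, using a strain engineered with a DNA damage repair defect.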

[17] = at 5.0 µM (retest, dose inferred, filed as 0.5)
[18] = at 50.0 µM (retest, dose inferred, filed as 5.0)

Measured: growth inhibition

O=S(=O)(CCCl)c1ccccc1Cl
inactive: [1]; at 1.2 µM -5% | [1]; at 3.7 µM 1% | [1]; at 11.0 µM 42% | [2]; at 1.2 µM 3% | [2]; at 3.7 µM 23% | [2]; at 11.0 µM 33% | [3]; at 1.2 µM -7% | [3]; at 3.7 µM 15% | [3]; at 11.0 µM 43% | [4]; at 1.2 µM 1% | [4]; at 3.7 µM 1% | [4]; at 11.0 µM 41% | [5]; at 1.2 µM -8% | [5]; at 3.7 µM -12% | [5]; [17] -119% | [5]; at 11.0 µM 65% | [6]; at 1.2 µM 2% | [6]; at 3.7 µM 8% | [6]; [17] -36% | [6]; at 11.0 µM 19% | [7]; at 1.2 µM -2% | [7]; at 3.7 µM 11% | [7]; at 11.0 µM 45% | [8]; [17] -42% | [9]; at 1.2 µM -5% | [9]; at 3.7 µM -2% | [9]; at 11.0 µM 3% | [9]; at 33.0 µM 68% | [10]; [17] -42% | [10]; [18] 25% | [11]; at 1.2 µM -1% | [11]; at 3.7 µM 6% | [11]; [17] -59% | [11]; at 11.0 µM 38% | [12]; at 1.2 µM 8% | [12]; at 3.7 µM 32% | [12]; at 11.0 µM 64% | [13]; at 1.2 µM -10% | [13]; at 3.7 µM -1% | [13]; at 11.0 µM 27% | [14]; at 1.2 µM -5% | [14]; at 3.7 µM 0% | [14]; at 11.0 µM 64% | [15]; [17] -115% | [16]; at 1.2 µM -1% | [16]; at 3.7 µM 13%
active: [1]; at 33.0 µM 93% | [1]; at 100.0 µM 99% | [2]; at 33.0 µM 94% | [2]; at 100.0 µM 98% | [3]; at 33.0 µM 79% | [3]; at 100.0 µM 84% | [4]; at 33.0 µM 96% | [4]; at 100.0 µM 98% | [5]; at 33.0 µM 94% | [5]; [18] 79% | [5]; at 50.0 µM 94.2% | [5]; at 100.0 µM 98% | [6]; at 33.0 µM 83% | [6]; [18] 79% | [6]; at 50.0 µM 91.8% | [6]; at 100.0 µM 98% | [7]; at 33.0 µM 91% | [7]; at 100.0 µM 99% | [8]; [18] 87% | [8]; at 50.0 µM 90.8% | [9]; at 100.0 µM 97% | [10]; at 50.0 µM 84.3% | [11]; at 33.0 µM 94% | [11]; [18] 80% | [11]; at 50.0 µM 90.7% | [11]; at 100.0 µM 98% | [12]; at 33.0 µM 98% | [12]; at 100.0 µM 99% | [13]; at 33.0 µM 90% | [13]; at 100.0 µM 97% | [14]; at 33.0 µM 95% | [14]; at 100.0 µM 99% | [15]; [18] 81% | [15]; at 50.0 µM 90.2% | [16]; at 11.0 µM 83% | [16]; at 33.0 µM 96% | [16]; at 100.0 µM 98%
